Measurements reported in PubChem BioAssay (EPA / NIEHS).
Calls of active or inactive are those of the source. The calls were made as follows: active = hit-call score of the fitted dose curve at least 0.9, where 1 is the maximum; inactive = score below 0.9.

What was measured:
[1] = read-out: catalase (CAT), CAT (gene 847); assay: LTEA_HepaRG_CAT: Life Technologies and Expression Analysis (LTEA) Assay for catalase (CAT) using HepaRG (AID 2283452); conditions: mRNA level, 48 h; actives raise or lower the signal;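 as to AC50: TaqMan qRT-PCR signal normalized to ACTB GAPDH and POLR2A housekeeping genes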
Summary of the method: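 Differentiated HepaRG cells in serum-free induction medium were dosed 48 h in duplicate, eight half-log concentrations from 100 uM in 0.5% DMSO. Transcript measured by TaqMan qRT-PCR, normalised to ACTB/GAPDH/POLR2A, fitted bidirectionally against DMSO.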

[2] = read-out: flavin-containing dimethylaniline monooxygenases 3 (FMO3), FMO3 (gene 2328); assay: LTEA_HepaRG_FMO3: Life Technologies and Expression Analysis (LTEA) Assay for flavin-containing dimethylaniline monooxygenases 3 (FMO3) using HepaRG (AID 2283453); conditions: mRNA level, 48 h; actives raise or lower the signal;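 as to AC50: FMO3 transcript by TaqMan qRT-PCR normalized to ACTB GAPDH and POLR2A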
Summary of the method: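 Eight-point concentration-response in serum-free HepaRG cultures (top 100 uM, 0.5% DMSO, 48 h). Read-out: FMO3 mRNA level normalized to three endogenous control genes, fitted bidirectionally versus vehicle.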

[3] = read-out: Cytochrome P450 (CYP1A1), CYP1A1 (gene 1543); assay: LTEA_HepaRG_CYP1A1: Life Technologies and Expression Analysis (LTEA) Assay for Cytochrome P450 (CYP1A1) using HepaRG (AID 2283454); conditions: mRNA level, 48 h; actives raise or lower the signal
Summary of the method: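 Induction of CYP1A1 mRNA in a human hepatic cell line was measured 48 h after dosing, with 1 mM phenobarbital as induction positive control and 0.5% DMSO vehicle as baseline for bidirectional curve fitting.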

[4] = read-out: CFLAR gene, CFLAR (gene 8837); assay: LTEA_HepaRG_CFLAR: Life Technologies and Expression Analysis (LTEA) Assay for CFLAR gene using HepaRG (AID 2283455); conditions: mRNA level, 48 h; actives raise or lower the signal
Summary of the method: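 Gain- or loss-of-signal changes in CFLAR transcript were fitted bidirectionally relative to 0.5% DMSO. Cells (HepaRG, duplicate wells) were dosed for 48 h across eight half-log concentrations topping at 100 uM; quantitation by TaqMan qRT-PCR.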

[5] = read-out: Forkhead box O1 (FOXO1), FOXO1 (gene 2308); assay: LTEA_HepaRG_FOXO1: Life Technologies and Expression Analysis (LTEA) Assay for Forkhead box O1 (FOXO1) using HepaRG (AID 2283456); conditions: mRNA level, 48 h; actives raise or lower the signal
Summary of the method: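 Using one lot of HepaRG hepatic cells kept in 0.5% DMSO, the team applied test chemicals in duplicate, half-log dilutions from 100 uM, for 48 h. Expression, normalised to ACTB/GAPDH/POLR2A, was compared with vehicle in either direction.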

[6] = read-out: growth arrest and DNA damage 45 (GADD45A), GADD45A (gene 1647); assay: LTEA_HepaRG_GADD45A: Life Technologies and Expression Analysis (LTEA) Assay for growth arrest and DNA damage 45 (GADD45A) using HepaRG (AID 2283458); conditions: mRNA level, 48 h; actives raise or lower the signal
Summary of the method: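 HepaRG, 48 h exposure, 8 conc. (top 100 uM, half-log steps), 0.5% DMSO vehicle, duplicates. Read-out: qRT-PCR mRNA level, housekeeping-normalized (ACTB/GAPDH/POLR2A). Curves fit bidirectionally vs DMSO baseline.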

[7] = read-out: Forkhead box O3 (FOXO3), FOXO3 (gene 2309); assay: LTEA_HepaRG_FOXO3: Life Technologies and Expression Analysis (LTEA) Assay for Forkhead box O3 (FOXO3) using HepaRG (AID 2283459); conditions: mRNA level, 48 h; actives raise or lower the signal
Summary of the method: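 Gene-expression endpoint: FOXO3 transcript level by qRT-PCR in HepaRG cultures treated 48 h with chemicals up to 100 uM (half-log, 0.5% DMSO vehicle).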

[8] = read-out: ABC Transporter (ABCB1), ABCB1 (gene 5243); assay: LTEA_HepaRG_ABCB1: Life Technologies and Expression Analysis (LTEA) Assay for ABC Transporter (ABCB1) using HepaRG (AID 2283460); conditions: mRNA level, 48 h; actives raise or lower the signal
Summary of the method: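 Human liver HepaRG line treated 48 h with up to 100 uM compound (eight half-log points, 0.5% DMSO); ABCB1 mRNA change fitted bidirectionally against DMSO controls.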

[9] = read-out: growth arrest and DNA damage 45 (GADD45B), GADD45B (gene 4616); assay: LTEA_HepaRG_GADD45B: Life Technologies and Expression Analysis (LTEA) Assay for growth arrest and DNA damage 45 (GADD45B) using HepaRG (AID 2283461); conditions: mRNA level, 48 h; actives raise or lower the signal
Summary of the method: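 Values are bidirectional concentration-response fits against 0.5% DMSO controls. Underlying data: qRT-PCR mRNA levels in human HepaRG liver cells treated 48 h in serum-free induction medium, eight concentrations topping at 100 uM.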

[10] = read-out: ABC Transporter (ABCC3), ABCC3 (gene 8714); assay: LTEA_HepaRG_ABCC3: Life Technologies and Expression Analysis (LTEA) Assay for ABC Transporter (ABCC3) using HepaRG (AID 2283462); conditions: mRNA level, 48 h; actives raise or lower the signal
Summary of the method: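 Differentiated HepaRG liver cells receive test chemicals at eight concentrations (max 100 uM) for 48 h. Expression of ABCC3 is quantified by qRT-PCR against ACTB, GAPDH and POLR2A, and activity is fitted in both directions against the DMSO control.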

[11] = read-out: ABC Transporter (ABCB11), ABCB11 (gene 8647); assay: LTEA_HepaRG_ABCB11: Life Technologies and Expression Analysis (LTEA) Assay for ABC Transporter (ABCB11) using HepaRG (AID 2283463); conditions: mRNA level, 48 h; actives raise or lower the signal
Summary of the method: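 Using HepaRG cultures held in 0.5% DMSO, chemicals were tested at half-log dilutions from 100 uM for 48 h. Induction or suppression of ABCB11 mRNA, normalized to ACTB, GAPDH and POLR2A, was fitted bidirectionally against vehicle.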

[12] = read-out: ABC Transporter (ABCC2), ABCC2 (gene 1244); assay: LTEA_HepaRG_ABCC2: Life Technologies and Expression Analysis (LTEA) Assay for ABC Transporter (ABCC2) using HepaRG (AID 2283464); conditions: mRNA level, 48 h; actives raise or lower the signal
Summary of the method: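 Gene expression of ABCC2 was determined by qRT-PCR in HepaRG cells exposed 48 h to chemicals (highest 100 uM, half-log dilutions). Activity was fitted in both directions relative to 0.5% DMSO vehicle.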

[13] = read-out: Broad substrate specificity ATP-binding cassette transporter ABCG2 (Homo sapiens) (UniProt Q9UNQ0); assay: LTEA_HepaRG_ABCG2: Life Technologies and Expression Analysis (LTEA) Assay for ABC Transporter (ABCG2) using HepaRG (AID 2283465); conditions: mRNA level, 48 h; actives raise or lower the signal
Summary of the method: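 Gene expression of ABCG2 in HepaRG liver cells is quantified by qRT-PCR following 48 h exposure across an eight-point series topping at 100 uM. Values come from bidirectional fitting relative to DMSO vehicle.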

[14] = read-out: ATP-citrate lyase (ACLY), ACLY (gene 47); assay: LTEA_HepaRG_ACLY: Life Technologies and Expression Analysis (LTEA) Assay for ATP-citrate lyase (ACLY) using HepaRG (AID 2283466); conditions: mRNA level, 48 h; actives raise or lower the signal
Summary of the method: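 ACLY expression changes in human HepaRG liver cells are quantified by qRT-PCR after 48 h exposure to test chemicals (maximum 100 uM, half-log steps). Values are fitted in both directions relative to 0.5% DMSO vehicle.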

[15] = read-out: Peroxisomal acyl-coenzyme A oxidase 1 (ACOX1) gene, ACOX1 (gene 51); assay: LTEA_HepaRG_ACOX1: Life Technologies and Expression Analysis (LTEA) Assay for Peroxisomal acyl-coenzyme A oxidase 1 (ACOX1) gene using HepaRG (AID 2283467); conditions: mRNA level, 48 h; actives raise or lower the signal
Summary of the method: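 Human HepaRG hepatic cultures, 48 h treatment with test chemicals up to 100 uM. ACOX1 expression read by qRT-PCR relative to 0.5% DMSO vehicle.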

[16] = read-out: Alkaline Phosphatase, Placental (ALPP) gene, ALPP (gene 250); assay: LTEA_HepaRG_ALPP: Life Technologies and Expression Analysis (LTEA) Assay for Alkaline Phosphatase, Placental (ALPP) gene using HepaRG (AID 2283468); conditions: mRNA level, 48 h; actives raise or lower the signal
Summary of the method: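 Expression of ALPP was quantified by qRT-PCR against three housekeeping genes in human HepaRG cultures treated for 48 h with an eight-point concentration series up to 100 uM. Activity in either direction was fitted relative to 0.5% DMSO.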

[17] = read-out: Bcl-2 (BAD) gene, BAD (gene 572); assay: LTEA_HepaRG_BAD: Life Technologies and Expression Analysis (LTEA) Assay for Bcl-2 (BAD) gene using HepaRG (AID 2283469); conditions: mRNA level, 48 h; actives raise or lower the signal
Summary of the method: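 Activity values reflect up- or down-regulation of BAD mRNA in human HepaRG hepatic cells treated 48 h in serum-free medium, with eight-point half-log dosing capped at 100 uM and 0.5% DMSO vehicle.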

[18] = read-out: Bcl-2 (BAX) gene, BAX (gene 581); assay: LTEA_HepaRG_BAX: Life Technologies and Expression Analysis (LTEA) Assay for Bcl-2 (BAX) gene using HepaRG (AID 2283470); conditions: mRNA level, 48 h; actives raise or lower the signal
Summary of the method: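 qRT-PCR read-out of BAX mRNA, normalized to three housekeeping genes, after 48 h chemical exposure of human HepaRG cells in serum-free induction medium; eight-point half-log series, top 100 uM, 0.5% DMSO vehicle; bidirectional fit versus DMSO.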

[19] = read-out: adenosine kinase (ADK) gene, ADK (gene 132); assay: LTEA_HepaRG_ADK: Life Technologies and Expression Analysis (LTEA) Assay for adenosine kinase (ADK) gene using HepaRG (AID 2283471); conditions: mRNA level, 48 h; actives raise or lower the signal
Summary of the method: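 HepaRG (human liver), 48 h chemical exposure, 8-pt half-log series, top 100 uM, 0.5% DMSO vehicle. Readout: ADK mRNA by qRT-PCR vs housekeeping genes; bidirectional curve fit relative to DMSO baseline.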

[20] = CEETOX_H295R_TESTO: CeeTox H295R High-throughput Steroidogenesis Assay for Testosterone (TESTO) (AID 2283457); conditions: actives raise or lower the signal
Summary of the method: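 Testosterone synthesis is assessed in human adrenocortical H295R cells after 48 h of chemical exposure, using HPLC-MS/MS of extracted medium. Activity is fitted in both directions against DMSO control.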

Measured: AC50

Broad substrate specificity ATP-binding cassette transporter ABCG2 (Homo sapiens), sequence (Q9UNQ0 whole entry, looked up): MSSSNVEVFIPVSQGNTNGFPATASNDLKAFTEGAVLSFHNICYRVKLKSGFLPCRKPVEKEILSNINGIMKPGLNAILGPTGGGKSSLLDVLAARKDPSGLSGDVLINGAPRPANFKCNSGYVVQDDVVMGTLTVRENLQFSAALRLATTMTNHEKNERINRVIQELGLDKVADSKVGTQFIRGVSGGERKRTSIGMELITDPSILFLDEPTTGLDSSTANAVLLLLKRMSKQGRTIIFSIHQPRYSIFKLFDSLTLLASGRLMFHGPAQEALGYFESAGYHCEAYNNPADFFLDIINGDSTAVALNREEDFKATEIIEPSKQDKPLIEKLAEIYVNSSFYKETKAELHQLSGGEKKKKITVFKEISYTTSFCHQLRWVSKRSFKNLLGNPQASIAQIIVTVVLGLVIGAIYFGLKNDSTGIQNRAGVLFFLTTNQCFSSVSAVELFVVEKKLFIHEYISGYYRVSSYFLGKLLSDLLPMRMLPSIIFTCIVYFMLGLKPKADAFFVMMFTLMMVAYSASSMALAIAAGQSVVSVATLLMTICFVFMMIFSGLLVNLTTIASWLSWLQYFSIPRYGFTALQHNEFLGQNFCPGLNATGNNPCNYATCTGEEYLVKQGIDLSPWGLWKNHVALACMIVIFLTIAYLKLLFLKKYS

Clc1cc(Cl)c2c(c1)N=C1CCCCCN1C2
active: [3] 1.61 µM | [9] 6.31 µM
not listed: [20]
inactive: all other assays above

CC1=CC(=O)/C(=C(/C)O)C(=O)O1
not listed: [20]
inactive: all other assays above

O=C(O)Cn1c(=O)n(Cc2ccc(Br)cc2F)c(=O)c2ccc(Cl)cc21
active: [3] 87.8 µM | [8] 9.92 µM
inactive: all other assays above

O=C1O[C@H]([C@@H](O)CO)C(O)=C1O
active: [3] 61.8 µM
not listed: [20]
inactive: all other assays above

CCO[Si](CCCNC(N)=O)(OCC)OCC
active: [3] 50 µM
not listed: [20]
inactive: all other assays above

CCCCCCCCCCCC[N+](C)(C)C
active: [1] 75.4 µM | [2] 79.3 µM | [3] 67.8 µM | [6] 74.9 µM | [9] 84.1 µM | [11] 73.9 µM | [12] 50 µM | [13] 67.5 µM | [14] 83.3 µM | [15] 77.8 µM | [16] 66.1 µM | [18] 84.6 µM
inactive: [4] | [5] | [7] | [8] | [10] | [17] | [19]

O=C(OCCCCCCOC(=O)c1ccccc1)c1ccccc1
not listed: [20]
inactive: all other assays above

COc1ccc2cc(S(=O)(=O)N[C@H](CC(=O)N[C@H](Cc3ccc(CN4[C@H](C)CCC[C@@H]4C)cc3)C(=O)N(C)C(C)C)c3ccc4c(c3)OCO4)ccc2c1
active: [1] 17.7 µM | [2] 17.3 µM | [3] 24.4 µM | [4] 15.1 µM | [5] 25.2 µM | [6] 25.9 µM | [8] 23.1 µM | [9] 47.8 µM | [10] 11.2 µM | [11] 24.2 µM | [12] 16.2 µM | [15] 20.3 µM | [16] 0.741 µM | [18] 81.8 µM | [19] 13.3 µM
inactive: [7] | [13] | [14] | [17]

OCCO
active: [7] 12.7 µM
not listed: [20]
inactive: all other assays above

CCCCOC(=O)c1ccc(O)cc1
not listed: [9]
inactive: all other assays above

CCCCCCCCCC(=O)O
active: [3] 70.9 µM
not listed: [20]
inactive: all other assays above

O=C(O)Cc1cc(I)c(Oc2ccc(O)c(I)c2)c(I)c1
inactive: [3] | [4] | [7] | [8] | [10] | [12] | [14] | [17] | [19]
active: [1] 9.92 µM | [2] 91.2 µM | [5] 50 µM | [6] 94.5 µM | [9] 50 µM | [11] 20.2 µM | [13] 73.1 µM | [15] 86 µM | [16] 76.9 µM | [18] 87.2 µM
